Only some compounds are listed: those with a hit (about 3.5% of all), similar ones and a draw of the others.
FBW7 activator: activators of human E3 ligase FBW7. Q969H0. AlphaScreen FBW7–phospho-cyclin E peptide binding, activator screen. normalized activity (activation), % at 26.1 µM. 650,000 tested, 0.13% active. AID 1259310; in the data active = normalized activity above about 1.9%;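 note: purified mutant Fbw7 with reduced substrate affinity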
TEAD-YAP block: TEAD-YAP interaction inhibition. 640,000 tested, 1.4% active. inhibition, % at 9.12 µM. HEK-TIYL cells, TEAD-Gal4/YAP UAS-luciferase luminescence. AID 1259422; in the data active = inhibition above about 32%;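 note: 0% = median of test compound wells and 100% = reference inhibitor wells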
MITF primary: inhibitors of human MITF | 650,000 tested, 0.91% active | O75030 | AlphaScreen MITF homodimerization, bead proximity signal | inhibition, % at 2.6 µM; in the data active = inhibition above about 50%;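 note: 0% = vehicle wells with protein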
Target sequence (O75030 whole entry, looked up): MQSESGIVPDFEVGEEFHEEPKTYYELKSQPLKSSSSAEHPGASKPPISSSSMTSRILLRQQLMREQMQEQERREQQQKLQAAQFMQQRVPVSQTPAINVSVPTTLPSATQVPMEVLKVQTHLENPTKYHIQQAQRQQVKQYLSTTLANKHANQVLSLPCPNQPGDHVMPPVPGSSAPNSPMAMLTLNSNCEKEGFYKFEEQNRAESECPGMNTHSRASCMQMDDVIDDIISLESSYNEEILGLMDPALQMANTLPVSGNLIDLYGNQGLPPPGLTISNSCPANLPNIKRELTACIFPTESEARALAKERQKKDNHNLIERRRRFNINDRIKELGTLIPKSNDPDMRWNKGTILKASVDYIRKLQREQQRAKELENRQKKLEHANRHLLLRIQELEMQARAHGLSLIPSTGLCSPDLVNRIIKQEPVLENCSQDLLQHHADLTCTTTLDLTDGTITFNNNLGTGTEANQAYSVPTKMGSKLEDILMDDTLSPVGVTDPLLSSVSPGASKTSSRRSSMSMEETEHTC
GPR151 ag: human GPR151 activation | Q8TDV0 | PathHunter beta-arrestin GPR151 cells, luminescence | activation, % at 11.2 µM | 650,000 tested, 1% active; in the data active = activation above about 4.9%;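 note: 0% = median of compound wells and 100% = cells with positive control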
Numbers without * were called inactive.

SMILES | FBW7 activator | TEAD-YAP block | MITF primary | GPR151 ag
Cc1cccc(-c2noc(CN(C(C)C)S(=O)(=O)c3ccccc3)n2)c1 | 0 | 4 | -7 | 0
Cc1ccc2c(c1)NC(C)(C)c1ssc(=Nc3ccc(S(=O)(=O)Nc4nccc(C)n4)cc3)c1-2 | 0 | 13 | -3 | 3
O=c1ncn(C2OC(CO)C(O)C2O)c(=O)[nH]1 (configuration not stated) | 0 | 74* | 0 | 0
CCOc1ccc(Cl)cc1C1C2=C(CC(C)(C)CC2=O)N(C)C2=C1C(=O)CC(C)(C)C2 | 0 | 4 | 12 | 0
O=C(Nc1cc(=O)[nH]c(=O)[nH]1)c1cc([N+](=O)[O-])ccc1Cl | 0 | -12 | 25 | 1
CCCCCCNC(=O)c1ccc2c(c1)NC(=O)C(CSCc1cccc(F)c1)N2 (configuration not stated) | 0 | -2 | -10 | 0
COc1ccc(OC)c(-n2c(C)cn3c4c(=O)n(C)c(=O)n(C)c4nc23)c1 | 0 | -10 | -1 | -1
CC(C)c1ccc2oc(-c3ccc(NC(=O)COc4ccc5ccccc5c4)cc3)nc2c1 | 0 | 42* | 2 | 0
CCOc1cc(C(NC(C)=O)c2cc([N+](=O)[O-])c3cccnc3c2O)ccc1O (configuration not stated) | 0 | 6 | 85* | 0
COc1ccc(Nc2nc(-c3ccc(C(C)(C)C)cc3)nc3ccccc23)cc1 | 0 | 86* | 10 | 0
Cc1c(NC(=O)CO/N=C(\N)c2nonc2N)c(=O)n(-c2ccccc2)n1C | 0 | -12 | 0 | 0
CCOC(=O)/C(C#N)=C/c1ccc(N2CCCCC2)c([N+](=O)[O-])c1 | 0 | 7 | 3 | 1
COc1cc(/C=C2\C(=O)ON=C2C)cc(Cl)c1OC(C)C | 0 | -4 | 75* | 0
CC(C)(C)c1ccc(/C=N\NC(=O)c2ccccn2)cc1 | 0 | 35* | -15 | -3
COc1ccc(CCNc2cc(C)nc(Nc3cc(OC)c(OC)c(OC)c3)n2)cc1 | 0 | 36* | 1 | 2
COc1cccc(C(C[N+](=O)[O-])c2c[nH]c3ccccc23)c1 (configuration not stated) | 0 | 54* | -12 | 1
N#Cc1cc(-c2ccnc(Nc3cccc(CN4CCCCC4)c3)n2)cc(N2CCOCC2)c1 | 0 | 86* | 16 | -1
COc1ccc(-c2noc(CC(=O)NCc3ccc(F)cc3)n2)cc1 | 0 | 5 | 1 | 1
CCN1CCN(Cc2ccc(OC)c3ccccc23)CC1 | 0 | 0 | 31 | 0
CCc1ccc(S(=O)(=O)Nc2ccc3oc(C)c(C(=O)OC)c3c2)cc1 | 0 | 60* | -5 | 3
Cc1ccc(C(=O)Nc2ccc(F)cc2)c(Cl)c1 | 0 | 62* | 5 | -3
O=S(=O)(c1ccc(NC(=S)N/N=C/c2ccccc2O)cc1)N1CCOCC1 | -1 | 61* | 68* | 0
OCC1CCCN1c1nc(NCCN2CCOCC2)c2ncn(-c3ccsc3)c2n1 (configuration not stated) | 0 | 61* | 12 | 0
CCOC(=O)c1sc(NC(=O)CN2CCCCC2C)c(C(=O)OCC)c1C (configuration not stated) | 0 | 0 | 24 | -1
COC(=O)C1=CN(CC23CC4CC(CC(C4)C2)C3)C=C(C(=O)OC)C1c1ccsc1 | 1.9* | -3 | -8 | -1
SMILES | FBW7 activator | TEAD-YAP block | MITF primary | GPR151 ag
CCC(=O)Nc1ccc(C(=O)OCC(=O)c2ccc([N+](=O)[O-])cc2)cc1 | 1 | 3 | 21 | -1
CCOC(=O)c1cnc2c(OC)cccc2c1NC1CCCCC1 | 0 | 55* | 5 | 4
COc1cccc(CC(=O)NCC2COc3ccccc3O2)c1OC (configuration not stated) | 0 | 1 | 4 | 0
Cc1ccc(NC(=S)NC(=O)C(C)C)cc1 | 0 | -47 | 7 | 0
O=C(NCCOc1ccccc1)c1cccc(Nc2ccc(N3CCOCC3)cc2)n1 | 0 | 47* | 1 | 4
CN1CCCC(Oc2ccnc(C(=O)Nc3ccc4[nH]ncc4c3)c2)C1 (configuration not stated) | 1 | 45* | 8 | 1
CCCc1cc(=O)[nH]c(SCC(=O)NC(N)=O)n1 | 0 | -3 | -3 | 0
O=C(NC(=S)Nc1ncccn1)c1cc2ccccc2oc1=O | 0 | -8 | 2 | -1
O=C1CSc2ccc(C(=O)N3CCN(c4cccc(Cl)c4)CC3)cc2N1 | 1 | 56* | 15 | 0
COc1ccc2cc(S(=O)(=O)n3cnc4cc(C)c(C)cc43)ccc2c1 | 0 | 67* | 11 | 1
Oc1ccccc1-c1nnc2n1N=C(c1ccc(F)cc1)CS2 | 1 | 0 | -11 | -1
C/C(=N\NC(=O)c1ccccn1)c1cccnc1 | 0 | -10 | -3 | -3
COc1cc(OC)cc(C(=O)Nn2c(-c3ccc(C(C)(C)C)cc3)nc3ccccc3c2=O)c1 | 0 | 38* | -5 | -1

Source: PubChem BioAssay (The Scripps Research Institute Molecular Screening Center)
